Active and inactive are the calls of the source.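 Rule for the calls, unless noted: active = inhibition of the reporter signal at or above 50%; inactive = inhibition below 50%.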
What was measured:
[1] = inhibitors of TNFa-induced NFkB p65 translocation, primary screen, imaging, HUVEC, MLSMR starter and 10KST1 sets (AID 438;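 active = inhibition above 20% together with a positive visual image hit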;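 note: compound added about 3h40 before a 20 min TNFalpha stimulation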;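 for inhibition: signal is the nuclear over cytoplasmic p65 intensity ratio per well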); conditions: HUVEC TNFa-induced p65 nuclear translocation; cell count: measured here: nuclei count (cytotoxicity indicator), at 2.08 µM unless noted; inhibition: at 2 µM, stronger effect = higher value unless noted
[2] = inhibitors of mutant huntingtin aggregation, primary screen, imaging, exon1htt(103Q)mCFP cells, high-content imaging (AID 483;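 active = visual image review flags a hit and inhibition of aggregation exceeds 20%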;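 note: compound exposure lasted 3 days before fixation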;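 for nuclei count: percent of the per-plate median nuclei count of sample wells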); conditions: exon1htt(103Q)mCFP cell line, aggregate imaging, at 2 µM; inhibition of aggregation: stronger effect = higher value; nuclei count: measured here: cell count, toxicity
[3] = inhibitors of E-selectin induction by TNFa, primary screen, imaging, HUVEC, immunofluorescence, MLSMR starter and 10KST1 sets (AID 487;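 active = visually confirmed hit in the image check and inhibition above 20%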;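 for inhibition: signal is fraction of cell area covered by stained E-selectin grains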;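 for nuclei count: 100% = median nuclei count of all wells on the same plate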); conditions: HUVEC TNFalpha-induced E-selectin immunofluorescence imaging, at 2 µM; inhibition: stronger effect = higher value; nuclei count: measured here: cell number, toxicity
[4] = biological target: Voltage-gated potassium channel subunit beta-2 (Rattus norvegicus) (UniProt P62483); assay: KvBeta enzyme negative modulators, primary screen, biochemical, NADPH fluorescence (AID 622;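 active = fluorescence slope higher than the sample average by over 3 SD, cut at about -0.22 in these data, passing the limit was not always enough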;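 note: slope of raw intensity against log time taken from 70 to 1610 s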); conditions: recombinant KvBeta, 4-cyanobenzaldehyde reduction, at 10 µM, stronger effect = higher value
Chain of Voltage-gated potassium channel subunit beta-2 (Rattus norvegicus) (P62483 whole entry, looked up): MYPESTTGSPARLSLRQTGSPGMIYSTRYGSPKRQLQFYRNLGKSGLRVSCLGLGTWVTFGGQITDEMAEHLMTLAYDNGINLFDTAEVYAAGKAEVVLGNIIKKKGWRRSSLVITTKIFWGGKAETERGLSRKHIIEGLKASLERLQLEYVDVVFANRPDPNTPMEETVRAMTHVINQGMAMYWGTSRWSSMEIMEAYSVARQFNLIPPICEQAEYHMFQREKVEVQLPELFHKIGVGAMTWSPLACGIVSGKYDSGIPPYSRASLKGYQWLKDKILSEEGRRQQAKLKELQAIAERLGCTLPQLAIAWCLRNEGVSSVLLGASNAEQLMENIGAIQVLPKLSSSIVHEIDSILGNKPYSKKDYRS

[5] = biological target: Voltage-gated potassium channel subunit beta-2 (Rattus norvegicus) (UniProt P62483); assay: KvBeta positive modulators, primary screen, biochemical, NADPH fluorescence (AID 623;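 active = NADPH fluorescence slope more negative than the mean of all samples by about 3 SD, 99.7% confidence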;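 note: fluorescence intensity change per second fitted from 20 to 320 s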); conditions: Recombinant KvBeta, NADPH fluorescence decrease slope, 10 min; at 10 µM; stronger effect = lower value
[6] = biological target: Alpha-2C adrenergic receptor (Homo sapiens) (UniProt P18825); assay: modulators of alpha2C/GIRK thallium flux, primary screen, cell-based, HEK293 alpha2C/GIRK1/2 (AID 624;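 active = fluorescence slope after compound addition differing from the mean of all screened samples at 99.7% confidence, in either direction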;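 note: slope of fluorescence ratio to pre-addition baseline per second over 15 to 24 s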); conditions: thallium flux BTC fluorescence, at 10 µM, actives lie on both sides
Chain of Alpha-2C adrenergic receptor (Homo sapiens) (P18825 whole entry, looked up): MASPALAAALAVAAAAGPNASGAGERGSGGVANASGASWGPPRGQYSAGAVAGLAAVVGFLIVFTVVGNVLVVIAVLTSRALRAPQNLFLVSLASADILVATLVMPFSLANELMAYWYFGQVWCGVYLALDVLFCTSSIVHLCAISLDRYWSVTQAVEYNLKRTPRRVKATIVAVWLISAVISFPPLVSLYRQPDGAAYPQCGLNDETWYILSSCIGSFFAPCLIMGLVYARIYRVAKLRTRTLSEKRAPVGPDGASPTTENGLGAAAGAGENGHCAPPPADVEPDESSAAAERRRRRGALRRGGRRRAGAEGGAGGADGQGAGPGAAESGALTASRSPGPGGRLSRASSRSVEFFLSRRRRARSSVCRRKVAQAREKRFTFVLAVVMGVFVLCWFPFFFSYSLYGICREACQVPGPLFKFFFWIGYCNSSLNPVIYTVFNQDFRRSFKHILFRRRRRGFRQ

[7] = inhibitors of Sendai virus-induced IRF3 signaling, primary screen, TLR/RLR signaling modifier project, cell-based, Sendai virus stimulus, luciferase, 10K MLSCN set (AID 602276;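 active = inhibition at or above 50% at 10 µM; inactive = inhibition below 50%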;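 note: firefly luciferase from ISG56 promoter only with Renilla not read in this screen; 0% = Sendai virus plus DMSO and 100% = medium plus DMSO without virus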); conditions: HEK293 RL24 IRF3 luciferase reporter, at 10 µM, stronger effect = higher value
[8] = inhibitors of poly I:C-induced TLR3 signaling, primary screen, cell-based, poly I:C stimulus, luciferase, 10K MLSCN set (AID 602277); conditions: HEK293-TLR3 RL24 IRF3 luciferase reporter, at 10 µM, stronger effect = higher value
[9] = biological target: Muscarinic acetylcholine receptor M4 (Homo sapiens) (UniProt P08173); assay: compounds altering M4/GIRK thallium flux, either direction, primary screen, M4 allosteric agonist project, cell-based, HEK293 M4/GIRK, BTC-AM (AID 625;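 active = fluorescence slope after compound addition differing from the mean of all tested samples at 99.7% confidence, mostly higher but some lower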;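 note: thallium influx through GIRK channels coupled to M4 in HEK293 cells with BTC-AM dye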); conditions: at 10 µM, actives lie on both sides
Chain of Muscarinic acetylcholine receptor M4 (Homo sapiens) (P08173 whole entry, looked up): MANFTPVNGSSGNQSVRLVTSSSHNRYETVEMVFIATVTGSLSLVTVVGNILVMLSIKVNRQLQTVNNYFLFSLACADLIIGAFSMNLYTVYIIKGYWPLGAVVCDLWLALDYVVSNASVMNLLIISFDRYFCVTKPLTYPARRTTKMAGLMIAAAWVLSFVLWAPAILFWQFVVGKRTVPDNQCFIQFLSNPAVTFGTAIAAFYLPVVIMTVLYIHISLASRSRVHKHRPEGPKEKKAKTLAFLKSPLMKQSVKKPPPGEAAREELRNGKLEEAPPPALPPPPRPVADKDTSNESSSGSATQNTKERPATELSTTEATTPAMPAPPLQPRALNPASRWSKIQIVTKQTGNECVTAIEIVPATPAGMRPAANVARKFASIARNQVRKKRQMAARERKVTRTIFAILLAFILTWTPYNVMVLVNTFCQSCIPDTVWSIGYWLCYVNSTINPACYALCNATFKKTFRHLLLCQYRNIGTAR

[10] = inhibitors of larval lipid processing in zebrafish, primary screen, whole organism, PED6 fluorescence, gall bladder and intestine (AID 686;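 active = a full or partial loss of lipid-probe fluorescence in the fish gall bladder, intestine or both, judged by eye; inactive = no fluorescence loss, or compound toxic to the fish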;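 note: larvae 5 to 7 days old with five fish per well; signal comes from phospholipase A2 cleavage of quenched PED6 carried via bile; overnight exposure to compound and PED6 before scoring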); conditions: Zebrafish larvae PED6 lipid processing, fluorescence scoring
[11] = inhibitors of Chlamydomonas gravitaxis, primary screen, whole organism, Chlamydomonas reinhardtii, WT vs cilia-less mutant, absorbance, 96-well (AID 463189;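 active = inhibition at or above 50% relative to wild type and mutant plate controls; inactive = inhibition below 50%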;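 note: 0% = wild type cc124 cells in DMSO and 100% = ciliumless bld1 mutant cells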); conditions: OD600 absorbance, 2 days, at 10 µM, stronger effect = higher value

SMILES | cell count [1] | inhibition [1] | inhibition of aggregation [2] | nuclei count [2] [%] | inhibition [3] | nuclei count [3] [%] | fluorescence slope [4] | NADPH fluorescence slope [5] | slope [6] | inhibition [7] | inhibition [8] | fluorescence slope [9] | outcome [10] | inhibition [11]
CCn1c(C)c(C(=O)O)c2cc(OC)ccc21 | 617 | 3.5% (inactive) | 1.8% (inactive) | 96.3 | 11.4% (inactive) | 107 | -0.495 (inactive) | -2.5e-05 (inactive) | 0.00472 (inactive) | 14.5% (inactive) | 22.2% (inactive) | – | – | –
Cc1[nH]c2c(Cl)cccc2c1CCN | 517 | 3.9% (inactive) | 1.5% (inactive) | 86.5 | -19.9% (inactive) | 110 | -0.427 (inactive) | -1.2e-05 (inactive) | – | 13% (inactive) | 18.6% (inactive) | 0.0063 (inactive) | – | –
COc1ccccc1N1CCN(Cc2cccc(OC)c2O)CC1 | 509 | -6% (inactive) | 23.5% (inactive) | 95.4 | -10% (inactive) | 85.8 | -0.58 (inactive) | -0.000104 (inactive) | – | 14.4% (inactive) | 12.6% (inactive) | 0.0035 (inactive) | – | –
OC(CNC1CCCCC1)c1ccccc1 (centres undefined) | 317 | -2.5% (inactive) | 17.9% (inactive) | 107 | -91.2% (inactive) | 105 | -0.399 (inactive) | -4.1e-05 (inactive) | 0.00434 (inactive) | 10.6% (inactive) | 22.6% (inactive) | – | inactive | –
CCOC(=O)C1=C(N)OC(C)=C(C(=O)OCCOC)C12C(=O)Nc1ccccc12 (centres undefined) | 336 | 4.8% (inactive) | -0.2% (inactive) | 91.4 | -113% (inactive) | 97 | -0.454 (inactive) | -0.000189 (active) | 0.00493 (inactive) | 19.8% (inactive) | 32% (inactive) | – | inactive | –
O=C(O)Cn1cc(C(=O)c2ccccc2)c2ccccc21 | 389 | -3.3% (inactive) | 16.7% (inactive) | 89.2 | -22.1% (inactive) | 104 | -0.352 (inactive) | 1.2e-06 (inactive) | 0.00605 (inactive) | 9.27% (inactive) | 23% (inactive) | – | inactive | –
COc1ccc(C2NCc3ccc4c(c3-n3cccc32)OCO4)cc1O (centres undefined) | 479 | 9.5% (inactive) | -349% (inactive) | 0.8 | -140% (inactive) | 99 | -0.458 (inactive) | -4.4e-05 (inactive) | – | 27.9% (inactive) | 83% (active) | 0.00468 (inactive) | – | –
COc1cc(C2NCc3ccccc3-n3cccc32)ccc1O (centres undefined) | 660 | -19.1% (inactive) | 12.9% (inactive) | 123 | -128% (inactive) | 110 | -0.487 (inactive) | -3.3e-05 (inactive) | – | -1.03% (inactive) | -2.21% (inactive) | 0.00515 (inactive) | – | –
COC(=O)c1c(C)n(Cc2ccc3c(c2)OCO3)c2ccc(O)cc12 | 598 | 2.2% (inactive) | -6.7% (inactive) | 109 | 30.8% (inactive) | 90.3 | -0.528 (inactive) | -1.6e-05 (inactive) | – | -0.687% (inactive) | -6.04% (inactive) | 0.0049 (inactive) | – | –
CC1(C)CC(=O)C=C(NCCN2CCN(C(=O)Cc3ccc(Cl)cc3)CC2)C1 | 706 | -4.2% (inactive) | 3% (inactive) | 120 | -80.1% (inactive) | 109 | -0.463 (inactive) | -4.2e-05 (inactive) | – | 16.3% (inactive) | 9.81% (inactive) | 0.00475 (inactive) | – | –
O=C(C1CCCN(S(=O)(=O)c2cccc3nsnc23)C1)N1CCC2(CC1)OCCO2 (centres undefined) | 815 | -0.7% (inactive) | 10.6% (inactive) | 96.6 | -154% (inactive) | 125 | -0.322 (inactive) | -2.9e-05 (inactive) | – | 16.9% (inactive) | 1.28% (inactive) | 0.00517 (inactive) | – | –
CCOCC(=O)NC1CCSC1=O (centres undefined) | 342 | -5% (inactive) | 17.7% (inactive) | 75.2 | 10.8% (inactive) | 95.3 | -0.48 (inactive) | -4.8e-05 (inactive) | 0.00601 (inactive) | 18.6% (inactive) | 23.1% (inactive) | – | – | –
Cc1ccc(CS(=O)(=O)CCC(=O)N2CCC3(CC2)OCCO3)cc1 | 463 | 6% (inactive) | -8.2% (inactive) | 111 | -31.5% (inactive) | 109 | -0.573 (inactive) | -6.6e-05 (inactive) | – | 13.7% (inactive) | 16.9% (inactive) | 0.00375 (inactive) | – | –
Cc1cccc(-n2c(-c3ccco3)nc3ccccc3c2=O)n1 | 344 | -2.8% (inactive) | 3.4% (inactive) | 97.9 | 20.8% (inactive) | 83.8 | -0.368 (inactive) | 7.6e-06 (inactive) | – | -11.4% (inactive) | -10.7% (inactive) | 0.00556 (inactive) | – | –
C=CCN1C(=O)C2(C(C(=O)OCC)=C(N)Oc3c2c(=O)oc2ccccc32)c2ccccc21 (centres undefined) | 679 | -7.1% (inactive) | 10.1% (inactive) | 93.2 | -41% (inactive) | 91.1 | -0.467 (inactive) | -0.000107 (inactive) | 0.00519 (inactive) | 13.6% (inactive) | 21.3% (inactive) | – | inactive | –
O=C(c1ccc2nc3ccc(Cl)cc3c(=O)n2c1)N1CCC2(CC1)OCCO2 | 758 | -20.4% (inactive) | 8% (inactive) | 110 | -56.7% (inactive) | 125 | -0.0098 (inactive) | 1.1e-05 (inactive) | – | -8.72% (inactive) | -12% (inactive) | 0.00414 (inactive) | – | –
O=C(CCCOc1ccc(Cl)cc1Cl)N1CCC2(CC1)OCCO2 | 751 | -20.4% (inactive) | -14.9% (inactive) | 114 | -51.1% (inactive) | 102 | -0.365 (inactive) | -4.9e-05 (inactive) | 0.0028 (inactive) | -4.5% (inactive) | -38.8% (inactive) | – | – | –
CCOc1ccc(Br)c(C2(O)CC(C)N(C)CC2C)c1 (centres undefined) | 607 | -10.1% (inactive) | -25.8% (inactive) | 122 | -36.6% (inactive) | 121 | -0.398 (inactive) | -8.9e-05 (inactive) | – | 12.4% (inactive) | 21.4% (inactive) | 0.00551 (inactive) | – | –
COc1ccccc1OCCCn1cc(C(=O)c2ccco2)c2ccccc21 | 596 | -2.5% (inactive) | -12.2% (inactive) | 101 | -29.4% (inactive) | 111 | -0.309 (inactive) | -2.9e-06 (inactive) | – | -22.2% (inactive) | -81.2% (inactive) | 0.00746 (inactive) | – | –
NC(=O)OCCSc1nnc(-c2cccc(C(N)=S)c2)o1 | 330 | 3.5% (inactive) | -7.4% (inactive) | 107 | -48% (inactive) | 96.2 | -0.541 (inactive) | -9.5e-05 (inactive) | – | 17.8% (inactive) | 12.8% (inactive) | 0.00508 (inactive) | – | –
CSc1ccc(C(=O)C(C)(C)N2CCOCC2)cc1 | 401 | -5.2% (inactive) | -13.1% (inactive) | 102 | -65.3% (inactive) | 105 | -0.577 (inactive) | -4.3e-05 (inactive) | – | 14.9% (inactive) | 2.25% (inactive) | 0.00392 (inactive) | – | –
Cn1c(=O)cc(SCC(=O)N2CCC3(CC2)OCCO3)c2ccc(Cl)cc21 | 442 | 0.9% (inactive) | 7.2% (inactive) | 84.4 | 22.8% (inactive) | 106 | -0.556 (inactive) | -3.6e-05 (inactive) | – | 32.3% (inactive) | 38.4% (inactive) | 0.00629 (inactive) | – | –
Cc1ccc(S(=O)(=O)Cc2ccc(C(=O)N3CCC4(CC3)OCCO4)o2)cc1 | 602 | -6.9% (inactive) | 16.1% (inactive) | 113 | -17.6% (inactive) | 102 | -0.432 (inactive) | -0.000506 (inactive) | – | -7.38% (inactive) | -9.45% (inactive) | 0.00517 (inactive) | – | –
CCCN(CCC)[C@H]1CCc2c(F)ccc(O)c2C1 | – | – | – | – | – | – | – | – | – | – | – | – | – | -6.79% (inactive)
O=C(CN1CCN(Cc2cccc(Cl)c2)C1=O)N1CCC2(CC1)OCCO2 | 363 | 1.1% (inactive) | 19.2% (inactive) | 73.9 | 26.2% (inactive) | 111 | -0.578 (inactive) | -1.5e-05 (inactive) | – | 4.07% (inactive) | 14% (inactive) | 0.00798 (inactive) | – | –
CC(C)=CCSc1nnc([C@@H](N)Cc2c[nH]c3ccccc23)o1 | 593 | 0.9% (inactive) | 14.2% (inactive) | 101 | 2.3% (inactive) | 92.2 | -0.561 (inactive) | 2.9e-05 (inactive) | – | 5.87% (inactive) | 2.18% (inactive) | 0.00453 (inactive) | – | –
Cn1c(O)c(C=NCc2ccco2)c(=O)n(C)c1=O | 327 | -3.8% (inactive) | -8.5% (inactive) | 109 | -150% (inactive) | 118 | -0.557 (inactive) | 3.2e-06 (inactive) | – | 22.6% (inactive) | 14.6% (inactive) | 0.00416 (inactive) | – | –
O=C(O)c1nonc1-c1nonc1C(=O)O | 195 | -1.9% (inactive) | 14.6% (inactive) | 99.5 | -27.8% (inactive) | 104 | -0.641 (inactive) | -1.4e-05 (inactive) | – | 17.8% (inactive) | 15.2% (inactive) | 0.00379 (inactive) | – | –
Cc1nc(-c2ccc(-c3ccc(C(=O)N4CCc5cc6c(cc54)C4(CCN(C)CC4)CO6)cc3)c(C)c2)no1 | – | – | – | – | – | – | – | – | – | – | – | – | – | 141% (active)
CSc1ccc(CNC2CN3CCC2CC3)cc1 (centres undefined) | 350 | 0.2% (inactive) | -0.6% (inactive) | 103 | 32.3% (inactive) | 102 | -0.421 (inactive) | -9.5e-05 (inactive) | – | 12.2% (inactive) | 24.5% (inactive) | 0.00514 (inactive) | – | –

— PubChem BioAssay
